GLS inhibitor = inhibitors of human glutaminase (GLS); O94925; GLS enzymatic activity, qHTS titration; Potency, µM (titrated, usually from 45.5 µM), most hits filed as inhibitors; actives 0.21% (n = 410,000); AID 624170
Target sequence (O94925 whole entry, looked up): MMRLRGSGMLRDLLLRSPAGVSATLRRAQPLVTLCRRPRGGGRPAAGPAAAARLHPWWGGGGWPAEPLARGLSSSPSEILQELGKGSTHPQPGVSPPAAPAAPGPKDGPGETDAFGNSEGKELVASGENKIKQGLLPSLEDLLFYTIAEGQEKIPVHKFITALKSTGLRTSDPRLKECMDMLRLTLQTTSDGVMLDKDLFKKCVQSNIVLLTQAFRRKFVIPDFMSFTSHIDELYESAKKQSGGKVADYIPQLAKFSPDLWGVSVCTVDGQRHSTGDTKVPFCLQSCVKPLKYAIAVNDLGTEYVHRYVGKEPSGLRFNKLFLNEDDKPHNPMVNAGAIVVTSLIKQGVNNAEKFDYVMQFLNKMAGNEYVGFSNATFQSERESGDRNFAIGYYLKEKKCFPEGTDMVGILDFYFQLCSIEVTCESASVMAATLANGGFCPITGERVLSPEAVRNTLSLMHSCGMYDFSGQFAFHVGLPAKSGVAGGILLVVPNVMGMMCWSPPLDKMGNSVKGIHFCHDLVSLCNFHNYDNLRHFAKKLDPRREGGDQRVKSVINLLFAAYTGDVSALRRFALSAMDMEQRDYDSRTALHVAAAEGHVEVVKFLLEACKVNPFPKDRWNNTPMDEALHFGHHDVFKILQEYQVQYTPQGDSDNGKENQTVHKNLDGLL
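Read-out is an Amplex red fluorescence increase coupled through glutamate oxidase and HRP, measured before and after 30 min room-temperature incubation. hKGA is in 45 mM KH2PO4 (pH 8.2) with 0.02% Tween-20; glutamine added as 1mM solution.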
GLP1R ag = agonists of human GLP-1 receptor; P43220; HEK293 GLP-1R CRE-luciferase, luminescence, 4-6 h; cells express a hypersensitive GLP-1R form; Potency, µM (series often up to 45.6 µM), hits mostly activators; actives 0.007% (n = 380,000)
hERG WT inh = blocks the wildtype human KCNH2 potassium channel | U2OS, BacMam KCNH2, thallium flux FluxOr; stronger effect = lower value | activity change, % at 1.84 µM | actives 0.37% (n = 340,000);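 active = maximum activity change below -70%; inconclusive = maximum activity change between -70% and -50%; inactive = maximum activity change above -50%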
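U2OS cells transduced with wild-type KCNH2 virus are loaded with FluxOr dye for 45 min, and thallium flux is measured in kinetic reads before and after stimulation buffer. Rate constants are normalized to DMSO controls.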
GLP1R inv ag = GLP-1 receptor (human) inverse agonism; P43220; HEK293 GLP-1R CRE-luciferase, luminescence, 24 h; GLP-1R form is constitutively active; Potency, µM (top dose mostly 38.3 µM), hits mostly inhibitors; actives 1.6% (n = 410,000); also: nearly all actives have a fitted effect of over 55% in size
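Inverse agonists were sought by their lowering of basal cAMP reporter luciferase output in HEK293 cells stably carrying constitutively active human GLP-1R, after 24 h compound treatment.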
HEK293 tox = cytotoxicity in counter-screen for GLP-1R inverse agonists; actives 0.13% (n = 410,000); HEK293 cAMP-luciferase reporter cells, luminescence, 24 h; Potency, µM (doses to about 38.3 µM), actives largely listed as inhibitors;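 also: loss of luciferase light is scored as toxicity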
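Quantitative HTS format, 1536 wells, 200 cells/uL seeded. Compounds: 23 nL, 24 h, 37 °C. Detection: luciferase reagent, luminescence at 12 min RT; decreased signal taken as cytotoxic.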
KCNH2 3.1 inh = KCNH2 3.1 (human) potassium channel inhibition | activity change, % (tested at about 1.8 µM) | U2OS KCNH2 3.1, thallium flux FluxOr; stronger effect = lower value | actives 0.95% (n = 340,000);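 active = maximum activity change below -70%; inconclusive = maximum activity change from -70% to -50%; inactive = maximum activity change above -50%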;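 also: thallium influx rate constant from kinetic fluorescence after stimulation buffer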
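Thallium flux read-out: FluxOr dye with Red40 quencher in HBSS/HEPES, 45 min at RT. Rate constants from kinetic reads were normalized to positive and negative DMSO controls. Cells: U2OS virally expressing the 3.1 isoform.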
Of the large screens only hits and unclear results are named; the others gave an inactive call. Rows were chosen to be rich in hits. Some 2.8% of all compounds tested hit in one or more screens of this group. Unless noted, calls follow the shape of the dose curve; as a rule, active = well fitted curve in the direction sought with a large enough effect; inconclusive = small, poorly fitted or top-dose-only effect, or another doubt; inactive = no such curve, though single readings can be large; an effect the other way counts as inactive or inconclusive.

Cc1ccc(C)c(OCc2cc(C(=O)NC3CCN(Cc4ccccc4)CC3)no2)c1	GLP1R inv ag 2.2µM, KCNH2 3.1 inh inconclusive
COc1cccc(-c2nn(-c3ccccc3)cc2C(=O)Nc2nccs2)c1	GLP1R inv ag 7.1µM
O=C(OCC1(COC(=O)c2cccnc2)CCCC(COC(=O)c2cccnc2)(COC(=O)c2cccnc2)C1O)c1cccnc1	none (no result: hERG WT inh, GLP1R inv ag, HEK293 tox, KCNH2 3.1 inh)
CCCN(CCC)c1ncnc2c1cnn2-c1ccc(OC)cc1	GLP1R inv ag 10µM
CCOC(=O)N1CCN(C(=O)c2ccccc2CCc2ccccc2)CC1	GLP1R inv ag 8.9µM
CN(C)CCCN(Cc1ccccc1)C(=S)Nc1ccc(F)c(Cl)c1	GLP1R inv ag 1.8µM, HEK293 tox inconclusive
COc1ccccc1Oc1nnnn1-c1ccc(C(N)=O)cc1	KCNH2 3.1 inh -85
COc1cc(/C=C/C(=O)OCC(=O)N2CCCc3ccccc32)ccc1O	GLS inhibitor 10µM
COc1ccc(/C=C/C(=O)N2CCCc3ccccc32)c(OC)c1	GLP1R ag inconclusive, hERG WT inh -79, GLP1R inv ag inconclusive
C#CCOCCOCCOCCNc1nc(N2CCN(C(=O)CCCCCCCCCCNC(=O)[C@H]([C@@H](C)CC)n3cc(CCCCN=C(N)N)nn3)CC2)nc(N2CCN(C(=O)CCCCCCCCCCNC(=O)[C@H](CCCCN)n3cc(C)nn3)CC2)n1	GLS inhibitor 16µM, GLP1R inv ag inconclusive, HEK293 tox inconclusive
CCCN(C(=O)CCc1nc(-c2ccc(OC)cc2)no1)c1ccccc1F	GLP1R inv ag inconclusive (no result: hERG WT inh, KCNH2 3.1 inh)
COc1ccc(CNC(=O)c2cnc3sc(N4CCC(C)CC4)nn3c2=O)c(OC)c1	none (no result: GLP1R ag, hERG WT inh, KCNH2 3.1 inh)
CCOc1ccc(CNc2ccc3c(c2)ncn3C(C)(C)C)cc1	KCNH2 3.1 inh -110.1
CC1=C(C(=O)OC(C)C)C(c2ccc(Cl)cc2)n2c(s/c(=C\c3ccc(OCC(=O)O)cc3)c2=O)=N1 (configuration not stated)	GLS inhibitor 11.2µM
CCC(=O)N1CCc2cc(Br)cc(S(=O)(=O)CCC(=O)N(CC)Cc3ccccc3)c21	none (no result: GLP1R ag, hERG WT inh, KCNH2 3.1 inh)
CCn1c(=O)n(-c2ccc(F)cc2)c(=O)c2sc3ccccc3c21	none (no result: hERG WT inh, KCNH2 3.1 inh)
CN(CC(=O)N1CCc2ccccc2C1)c1ccccc1	none
Cc1ccnc(N2CCC(C(=O)NCc3ccc4c(c3)OCO4)CC2)n1	hERG WT inh -195
CCOC(=O)C1=C(C)N=C2SCCC(=O)N2[C@@H]1c1cccs1	GLS inhibitor inconclusive
Cc1cc(C)n(C(=O)c2cccc([N+](=O)[O-])c2C)n1	none
Cc1ccc(C(=O)NCC(=O)OCc2csc(-c3ccccc3)n2)cc1	none
O=C(/C=C/c1c(F)cccc1Cl)N1CCOCC1	none
CCc1ccccc1NC(=O)Cn1nnc(C(=O)NCc2ccco2)c1N	GLP1R inv ag inconclusive (no result: hERG WT inh, KCNH2 3.1 inh)
Clc1ccc2c(c1)-c1c(cnc3cc(-c4ccccc4)nn13)CO2	none (no result: hERG WT inh, KCNH2 3.1 inh)
Cc1ccn2c(NC3CCCCC3)c(-c3cccc(-c4cccc(Cl)c4)c3)nc2c1	GLP1R inv ag 4µM, HEK293 tox inconclusive (no result: hERG WT inh, KCNH2 3.1 inh)
CC(C)CSc1nnc(-c2ccccc2)c(-c2ccccc2)n1	GLP1R inv ag inconclusive (no result: GLP1R ag, hERG WT inh, KCNH2 3.1 inh)
CCCn1c(N)c(N2CCCCC2)c(=O)n(CC(=O)Nc2ccc(C(C)=O)cc2)c1=O	GLS inhibitor 4.47µM
CC(=O)N1CCN(c2nnc(-c3ccc(C)cc3)c3ccccc23)CC1	none
O=C(Nc1cccc(Br)c1)c1cc(S(=O)(=O)N2CCCCC2)c[nH]1	none (no result: GLP1R ag, hERG WT inh, KCNH2 3.1 inh)
COC(=O)c1cc(CSC(=N)N)ccc1OCCC(C)C	GLP1R inv ag 10µM, HEK293 tox inconclusive
N#C/C(=C\c1ccc(OCc2ccc(C(=O)O)cc2)cc1)C(=O)N1CCOCC1	GLP1R inv ag 1µM
CC1(C(=O)NCc2cccc(C(F)(F)F)c2)CCN1CCc1ccccc1 (configuration not stated)	GLP1R inv ag inconclusive (no result: hERG WT inh, KCNH2 3.1 inh)
COc1ccc(-c2nc(Cn3c(SCc4ccccc4F)nc4cccnc43)c(C)o2)cc1	none (no result: GLP1R ag, hERG WT inh, KCNH2 3.1 inh)
O=C(Nc1cc(Cl)cc(Cl)c1)C1CC(=O)N(C2CCCC2)C1 (configuration not stated)	GLP1R inv ag 8.9µM
N#Cc1ccc(CSc2nnc(-c3c[nH]c4ccccc34)n2-c2ccccc2)cc1	GLP1R inv ag 6.3µM
Cc1ccc(Cc2nc3ccccc3nc2SCC(=O)NCc2ccccc2Cl)cc1	none (no result: hERG WT inh, KCNH2 3.1 inh)
COc1cc(CC(=O)NCC2CCCCC2)cc(OC)c1OC	none
CC(=O)c1ccc(OCC(=O)Nc2ccccc2N2CCCC2)cc1	none
CC(C(=O)Nc1ccc(C#N)cc1)N(C)CC(=O)Nc1ccccc1Br (configuration not stated)	GLP1R inv ag 11µM
COc1cccc(C2=CC(=O)C[C@H](c3ccc(Cl)cc3)C2)c1OC	GLP1R inv ag inconclusive, KCNH2 3.1 inh -129
CCOC(=O)CC1COc2ccccc2N1C(=O)c1cccc([N+](=O)[O-])c1 (configuration not stated)	none
O=C(Nn1c(SCc2cccc([N+](=O)[O-])c2)nc2ccccc2c1=O)c1ccccc1	none
O=C(O)C1Sc2[nH]c(=O)sc2C2c3ccc(O)cc3OC(=O)C12 (configuration not stated)	GLS inhibitor 8.9µM
O=C(NCc1ccccc1)c1cccc(COc2cccc(Cl)c2)c1	GLP1R inv ag 7.9µM
N#Cc1ccccc1N/C=C/C(=O)c1ccc(Cl)cc1	GLP1R inv ag 6.3µM
Cc1ccc(-c2csc3nc(SCC(=O)N(C)C)n(Cc4ccccc4)c(=O)c23)cc1	GLP1R inv ag inconclusive, KCNH2 3.1 inh -74
CCOC(=O)C1=C(C)NC(C)=C(C(=O)OCC)C1c1sccc1C	GLP1R inv ag 7.9µM
COc1ccc(C(=O)C2CCCN(Cc3cccn3-c3ccccn3)C2)c(OC)c1 (configuration not stated)	GLP1R inv ag inconclusive, HEK293 tox inconclusive, KCNH2 3.1 inh -91.0
Cc1c(C(=O)Nc2cccc(Cl)c2)c2ccccn2c1CCc1ccncc1	GLP1R inv ag inconclusive, KCNH2 3.1 inh -74
c1ccc(Nc2nc(N3CCCC3)nc(N3CCCC3)n2)cc1	GLP1R inv ag inconclusive
CCCN(Cc1ccccc1)C(=S)Nc1ccc(F)cc1	GLP1R inv ag inconclusive
Cc1cc(SCC(=O)OC/C(O)=C(\C#N)c2nc3ccccc3[nH]2)c(C)cc1Br	GLP1R inv ag inconclusive, HEK293 tox inconclusive
